Measured values published in PubChem BioAssay AID652054 (National Center for Advancing Translational Sciences (NCATS), 2013).
In all, about 360,000 compounds went through this assay and about 9,100 (2.5%) were called active. Another 4% or so got no clear call; they are omitted. Shown is part of a subset that was picked to be rich in actives. A number with no mark means an inactive call. Rule as the data show it: active = max response below about -50%; inconclusive = no clear call, values can overlap the other calls; inactive = above that.

Target: D(3) dopamine receptor (Homo sapiens) (UniProt P35462)
Test: qHTS of D3 Dopamine Receptor Antagonist: qHTS
Conditions: D3R cells, DiscoveRx beta-arrestin luminescence, antagonist mode; stronger effect = lower value
Excerpt: D3 DARs represent a very important target for the treatment of several neuropsychiatric disorders. Indeed, one of the most promising therapeutic applications for the D3 DAR is in the area of addiction and related disorders. […] These findings have been observed with a number of addictive substances including cocaine, amphetamine, nicotine, and alcohol. […] Antagonism of the D3 DAR may also be therapeutic in the treatment of schizophrenia or psychosis. […] Since the D3 DAR is expressed in areas of the CNS associated with the control of mood and emotion, it has been hypothesized that selective antagonism of the D3 DAR may be effective in treating psychosis without inducing the motor side effects typically seen with D2 DAR antagonists.
This part of the project aims to discover novel antagonist.
NIH Chemical Genomics Center [NCGC]
NIH Molecular Libraries Probe Centers Network [MLPCN]
Assay Submitter (PI): David Sibley, NINDS
Freshly passaged cells are plated in 1536 well white, solid bottom plates at a density of 1500 cells/well in 3microl of complete media. After an overnight incubation at 37 degrees C in 5% CO2, cells are loaded with 23nl of test compound from the compound library (as well as dopamine controls) using a 1536 pintool and incubated at 37 degrees C for 90 minutes. Two microliters of DiscoveRx reagent is then added to all cells, and they are incubated for an additional 30 - 60 minutes at room temperature. Following incubation, luminescence is measured on a ViewLux CCD-based luminometer reader using a 20 sec exposure time.
% is scaled to controls: 0 for no effect and ±100 for the full control effect.

Chain of D(3) dopamine receptor (Homo sapiens) (P35462 whole entry, looked up): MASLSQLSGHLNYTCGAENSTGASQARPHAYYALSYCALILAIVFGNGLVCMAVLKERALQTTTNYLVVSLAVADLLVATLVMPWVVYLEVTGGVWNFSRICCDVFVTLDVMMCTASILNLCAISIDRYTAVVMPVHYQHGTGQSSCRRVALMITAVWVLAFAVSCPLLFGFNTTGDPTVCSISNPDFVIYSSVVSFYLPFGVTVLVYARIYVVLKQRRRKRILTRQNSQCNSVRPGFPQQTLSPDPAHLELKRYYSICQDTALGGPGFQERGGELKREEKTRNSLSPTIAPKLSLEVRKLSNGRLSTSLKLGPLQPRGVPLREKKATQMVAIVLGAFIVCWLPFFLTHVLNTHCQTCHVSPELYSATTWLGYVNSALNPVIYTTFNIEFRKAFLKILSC

Structure (SMILES) | max response, negative = inhibition
Cc1cccc(N2CCN(C(=O)c3cc4c(=O)[nH]c5ccccc5c4n3C)CC2)c1C | 2.48%
CC1Cc2[nH][nH]c(=O)c2C(C2CC2)O1 (centres undefined) | 2.81%
COc1ccc(-c2cc(C(=O)NCCCN3CCOCC3)no2)cc1 | 1.86%
CC(C)OC(=O)CC(=O)CC(O)c1cccc([N+](=O)[O-])c1 (centres undefined) | -17.6%
C#CCNC(=O)C[C@@H]1C[C@@]2(C(=O)OCC)CCCC=C2N(Cc2ccco2)C1=O | 5.5%
CCN(CC)S(=O)(=O)c1cc([N+](=O)[O-])ccc1N=Nc1c(O)n(C)c2ccccc12 | 3.23%
Cc1cc(Cl)ccc1-c1nc(NCCN(C)C)nc2ccsc12 | -28.3%
Cc1ccc(S(=O)(=O)N2CCN(C)CC2)cc1 | 7.28%
CC1=NN(c2ccc(Cl)c(C(=O)O)c2)C(=O)/C1=C/c1ccc(-c2ccccc2[N+](=O)[O-])o1 | 8.21%
N#Cc1cccc(NC(=O)c2cc(C3CCCCN3C(=O)CCc3ccccc3)on2)c1 (centres undefined) | -8.91%
O=C(/C=C\c1ccc2c(c1)OCO2)NC1(C(=O)Nc2ccc3c(c2)OCCO3)CCCCC1 | -59.6% (active)
CN(C)C(CNC(=O)c1cccc(S(=O)(=O)N2CCc3ccccc3C2)c1)c1ccccc1 (centres undefined) | -80.6% (active)
Clc1nc(NC2CCCC2)nc(N2CCOCC2)n1 | 16.5%
O=C(Nc1ccccc1)O/N=C1/CCCc2occc21 | -1.95%
CC(=O)Nc1cccc(Nc2ccc(C#N)cc2)c1 | 1.07%
NC(c1ccccc1)c1csc(NC(=O)Nc2cccc(C(F)(F)F)c2)n1 (centres undefined) | 18.1%
COc1cccc(CN2CCN(Cc3ccc4cccc(F)c4n3)CC2CCO)c1 (centres undefined) | -65.2% (active)
CC1(C(=O)NCc2ccc3c(c2)OCO3)CCN1C(=O)Cc1cccc2ccccc12 (centres undefined) | -2.93%
CNc1cncc(-c2cccc(C(=O)N3CCOCC3)c2)n1 | 13.3%
O=C(Nc1ccccc1)N1CCN(Cc2ccccc2)CC1 | -70.6% (active)
Oc1ccc(N=Nc2nccs2)c(O)c1 | -73.7% (active)
CC(C)(O)C1=C[N+](=O)CC=C1 | -16.9%

Structure (SMILES) | max response, negative = inhibition
C#CCOCCOCCOCCNc1nc(N2CCN(C(=O)CCCCCCCCCCNC(=O)[C@H]([C@@H](C)CC)n3cc(CCCCN=C(N)N)nn3)CC2)nc(N2CCN(C(=O)CCCCCCCCCCNC(=O)[C@H](CO)n3cc(CCCSC)nn3)CC2)n1 | -60.9% (active)
O=C(CN1CCN(Cc2ccccc2)CC1)Nc1ccc(F)c(F)c1 | -16.4%
O=C(CC[C@H]1O[C@@H](n2ccc(=O)[nH]c2=O)[C@H](O)[C@@H]1O)N[C@H](Cc1ccccc1)C(=O)NCc1ccco1 | 23.3%
Cn1cccc1/C=C1\SC(=S)N(NC(=O)c2ccc(Cl)cc2)C1=O | -70.7% (active)
CCc1ccccc1NC(=O)CSc1nnc([C@@H](NC(=O)OC(C)(C)C)C(C)CC)o1 (some centres undefined) | -1.74%
O=C(NC1CCN(Cc2ccccc2)CC1)c1ccccc1F | -72.3% (active)
CC(C)(C)Cc1c(C2CCCCC2)nc2ccc(Br)cn12 | 20.9%
CN1CCN(c2ccncc2S(=O)(=O)N2CCCC2)CC1 | 22.6%
COc1ccccc1CNc1nc(Nc2ccccc2Cl)c2sccc2n1 | 51.2%
CC1CSc2nnc(CCc3ccccc3)n21 (centres undefined) | -21.1%
O=[N+]([O-])c1ccc(N(CCO)Cc2ccccc2)c([N+](=O)[O-])c1 | 5.91%
C[C@H](O)[C@@H]1C(=O)N2CCc3c([nH]c4ccccc34)[C@@H]2C[C@@H]1N(C)C(=O)Nc1ccc(F)cc1 | -19.9%
Cc1ccc(Sc2cc(C(=O)c3ccccc3C(=O)O)ccc2[N+](=O)[O-])cc1 | -21.4%
CCC1CCCCN1C(=S)NC(=O)c1ccco1 (centres undefined) | -122% (active)
CCC(c1nc2ccccc2[nH]1)n1c(=O)c(-c2cccs2)nc2ccccc21 (centres undefined) | -19.2%
CN1OC[C@@H]2CN(C(=O)c3cccnc3)[C@H](c3ccc(N4CCCCC4)cc3)C[C@@H]21 | 33.1%
O=C(CCCNS(=O)(=O)c1cccc2nsnc12)NCCN1CCN(c2ccccc2F)CC1 | -84.7% (active)
CCOC(=O)N1CCN(C(=O)C[C@@H]2C[C@@]3(C(=O)OC)CC(C)(C)CC=C3N(Cc3ccco3)C2=O)CC1 | -6.32%
Cc1ccc(C(=O)NC(C)C(c2cccs2)N2CCOCC2)cc1C (centres undefined) | -24.7%
O=C(NC1CCN(Cc2ccccc2)CC1)c1cc(Br)c(Br)[nH]1 | -86.7% (active)
Fc1cccc(Cc2c(-c3cccc(Cl)c3)nc3ccc(Br)cn23)c1 | 12.6%
O=C(Nc1cccc(S(=O)(=O)NC2=NCCC2)c1)c1ccc(F)cc1F | 5.01%
